The structures appear in SMILES notation. This is part of a sample that, as a whole, favours compounds with a hit. Of some 79,000 tested, about 15% had one in any assay. Values without a mark were called inactive. Calls of active or inactive are those of the source. Rule as the data show it: active = growth inhibition above about 70%; inactive = the rest.

For nine molecules, growth inhibition results are on record in PubChem BioAssay (NCI).

A short description of test [1]: NCI Yeast Anticancer Drug Screen. Data for the rad50 strain (AID 155).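 Also: 0% = growth of vehicle-only cultures of the same strain.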 The note with it: S. cerevisiae rad50 strain growth inhibition, active compounds read high. Put shortly: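 Vehicle-treated cultures provide the reference for the growth inhibition reported for compound-exposed, repair-deficient yeast.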
Test [2] can be described thus: NCI Yeast Anticancer Drug Screen. Data for the mec2-1 strain (AID 157). The following applies: S. cerevisiae mec2-1 strain, active compounds read high. Put shortly: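 Mutant yeast (mec2-1) grown with compound; growth inhibition relative to vehicle control reported.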
Test [3] is described as follows: NCI Yeast Anticancer Drug Screen. Data for the sgs1 mgt1 strain (AID 161).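 Also: 0% = growth of cultures given vehicle only.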 The note with it: S. cerevisiae sgs1 mgt1 strain, active compounds read high. A digest of the protocol:
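This yeast growth screen uses a strain with defined DNA-repair lesions; compound-treated growth is compared with vehicle-treated growth.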

Test [4] can be described thus: NCI Yeast Anticancer Drug Screen. Data for the cln2 rad14 strain (AID 165).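 Also: 0% = growth equal to vehicle treated cultures.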 The note with it: S. cerevisiae cln2 rad14 strain, active compounds read high. Put shortly:
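Readout is yeast growth inhibition versus vehicle-treated controls, using a strain with cln2 and rad14 alterations exposed to compound.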

Test [5] in a line: NCI Yeast Anticancer Drug Screen. Data for the bub3 strain (AID 167). The note with it: S. cerevisiae bub3 mutant strain, active compounds read high. A digest of the protocol: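 Mutant yeast screening strain plus compound; vehicle-treated cultures serve as the 0% inhibition reference.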
Test [6] is described as follows: NCI Yeast Anticancer Drug Screen. Data for the mlh1 rad18 strain (AID 175). The note with it: S. cerevisiae mlh1 rad18 strain growth inhibition, active compounds read high. Put shortly: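 Genetically defined yeast (DNA repair-deficient) exposed to compounds; growth inhibition determined relative to vehicle.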
Where [7] appears, read: at 5.0 µM (retest, dose inferred, filed as 0.5).
Setting [8] is: at 50.0 µM (retest, dose inferred, filed as 5.0).

Turning to `COc1ccc2c(c1)sc(/C=C/c1ccc(O)c3ncccc13)[n+]2C`, the growth inhibition is 12% in test [1] (setting [7]); 88% (active) in test [1] (setting [8]); 92.3% (active) in test [1] (at 50.0 µM); 49% in test [2] (setting [7]); 92% (active) in test [2] (setting [8]); 93.6% (active) in test [2] (at 50.0 µM). Moreover, the growth inhibition is -53% in test [3] (setting [7]); 94% (active) in test [3] (setting [8]); 92% (active) in test [3] (at 50.0 µM); 3% in test [4] (setting [7]); 86% (active) in test [4] (setting [8]); 90.3% (active) in test [4] (at 50.0 µM). Further, the growth inhibition is 19% in test [5] (setting [7]); 86% (active) in test [5] (setting [8]); 89.9% (active) in test [5] (at 50.0 µM); 62% in test [6] (setting [7]); 92% (active) in test [6] (setting [8]); 92.4% (active) in test [6] (at 50.0 µM).

In the case of `O=C(Nc1ccccc1C(=O)NC(=O)c1ccccc1NC(=O)c1ccccc1)c1ccccc1`, the growth inhibition in test [1] (setting [7]) was -4%; in test [1] (setting [8]), 99% (active); in test [1] (at 50.0 µM), 58.9%; in test [2] (setting [7]), 10%; in test [2] (setting [8]), 99% (active); in test [2] (at 50.0 µM), 57.5%. The growth inhibition in test [3] (setting [7]) is -2%; in test [3] (setting [8]), 99% (active); in test [3] (at 50.0 µM), 54.8%; in test [4] (setting [7]), 4%; in test [4] (setting [8]), 99% (active); in test [4] (at 50.0 µM) it was 40.8%. For the same molecule, the growth inhibition is -1% in test [5] (setting [7]); 99% (active) in test [5] (setting [8]); 46.1% in test [5] (at 50.0 µM); 5% in test [6] (setting [7]); 99% (active) in test [6] (setting [8]); 63.5% in test [6] (at 50.0 µM).

In the case of `CN(C)S(=O)(=O)c1cc(Cl)ccc1NN`, the growth inhibition was -114% in test [1] (setting [7]); -20% in test [1] (setting [8]); 59.6% in test [1] (at 50.0 µM); -44% in test [2] (setting [7]); -41% in test [2] (setting [8]); 36.9% in test [2] (at 50.0 µM). The growth inhibition in test [3] (setting [7]) is -56%; in test [3] (setting [8]) it was -21%; in test [3] (at 50.0 µM), 44%; in test [4] (setting [7]), -41%; in test [4] (setting [8]) it was -22%; in test [4] (at 50.0 µM), 19.2%. The growth inhibition in test [5] (setting [7]) is -71%; in test [5] (setting [8]), -14%; in test [5] (at 50.0 µM), 78.4% (active); in test [6] (setting [7]), -119%; in test [6] (setting [8]), -32%; in test [6] (at 50.0 µM), 48.6%.

With `Cc1cc(O)n(Cc2ccccc2)c(=O)c1`, the growth inhibition in test [1] (setting [7]) is -151%; in test [1] (setting [8]) it was 34%; in test [1] (at 50.0 µM), 48.5%; in test [2] (setting [7]), -51%; in test [2] (setting [8]) it was -36%; in test [2] (at 50.0 µM) it was 9.75%. Further, the growth inhibition in test [3] (setting [7]) is -67%; in test [3] (setting [8]), 33%; in test [3] (at 50.0 µM), 34.6%; in test [4] (setting [7]) it was -60%; in test [4] (setting [8]), -45%; in test [4] (at 50.0 µM) it was -4.75%. In addition, the growth inhibition in test [5] (setting [7]) was -70%; in test [5] (setting [8]) it was 4%; in test [5] (at 50.0 µM), 47.9%; in test [6] (setting [7]) it was -123%; in test [6] (setting [8]), 7%; in test [6] (at 50.0 µM), 67.1%.

For `O=Cc1ccc(O)cc1O`, the growth inhibition in test [1] (setting [7]) was 8%; in test [1] (setting [8]), 24%; in test [1] (at 50.0 µM), 58.5%; in test [2] (setting [7]) it was 8%; in test [2] (setting [8]), 16%; in test [2] (at 50.0 µM), 29.6%. Further, the growth inhibition in test [3] (setting [7]) is 7%; in test [3] (setting [8]) it was 15%; in test [3] (at 50.0 µM), 25.8%; in test [4] (setting [7]) it was 4%; in test [4] (setting [8]), 14%; in test [4] (at 50.0 µM), -38.6%. Also, the growth inhibition in test [5] (setting [7]) is 7%; in test [5] (setting [8]), 10%; in test [5] (at 50.0 µM) it was 55.4%; in test [6] (setting [7]), 1%; in test [6] (setting [8]) it was 13%; in test [6] (at 50.0 µM), 59%.

As to `O=C1CCCCC1Sc1ccc(Cl)cc1` (configuration not stated), the growth inhibition in test [1] (setting [7]) is 1%; in test [1] (setting [8]), 94% (active); in test [1] (at 50.0 µM) it was 91.2% (active); in test [2] (setting [7]), 2%; in test [2] (setting [8]) it was 95% (active); in test [2] (at 50.0 µM), 91.1% (active). Besides, the growth inhibition in test [3] (setting [7]) was 2%; in test [3] (setting [8]), 87% (active); in test [3] (at 50.0 µM) it was 96.3% (active); in test [4] (setting [7]) it was -4%; in test [4] (setting [8]), 76% (active); in test [4] (at 50.0 µM), 76.1% (active). Further, the growth inhibition is 3% in test [5] (setting [7]); 96% (active) in test [5] (setting [8]); 85.2% (active) in test [5] (at 50.0 µM); 2% in test [6] (setting [7]); 94% (active) in test [6] (setting [8]); 87.5% (active) in test [6] (at 50.0 µM).

As to `CC(C)N=Cc1cc(Br)cc(Br)c1O.CC(C)N=Cc1cc(Br)cc(Br)c1O.[Co]`, the growth inhibition in test [1] (setting [7]) was 93% (active); in test [1] (setting [8]), 99% (active); in test [1] (at 50.0 µM), 92% (active); in test [2] (setting [7]) it was 54%; in test [2] (setting [8]), 99% (active); in test [2] (at 50.0 µM) it was 90.6% (active). Also, the growth inhibition in test [3] (setting [7]) was 87% (active); in test [3] (setting [8]), 99% (active); in test [3] (at 50.0 µM), 98% (active); in test [4] (setting [7]) it was 88% (active); in test [4] (setting [8]), 99% (active); in test [4] (at 50.0 µM), 65%. The growth inhibition was 98% (active) in test [5] (setting [7]); 99% (active) in test [5] (setting [8]); 86.3% (active) in test [5] (at 50.0 µM); 98% (active) in test [6] (setting [7]); 99% (active) in test [6] (setting [8]); 88.7% (active) in test [6] (at 50.0 µM).

For `CC(=O)/C(=C\c1cccc(Cl)c1)C(=O)CCN(C)C`, the growth inhibition was 24% in test [1] (setting [7]); 29% in test [1] (setting [8]); 14.8% in test [1] (at 50.0 µM); 20% in test [2] (setting [7]); 33% in test [2] (setting [8]); 28.8% in test [2] (at 50.0 µM). For the same molecule, the growth inhibition is 20% in test [3] (setting [7]); 29% in test [3] (setting [8]); 50.5% in test [3] (at 50.0 µM); 25% in test [4] (setting [7]); 29% in test [4] (setting [8]); 21.4% in test [4] (at 50.0 µM). Besides, the growth inhibition in test [5] (setting [7]) is 13%; in test [5] (setting [8]), 34%; in test [5] (at 50.0 µM) it was 4.4%; in test [6] (setting [7]), 23%; in test [6] (setting [8]) it was 40%; in test [6] (at 50.0 µM) it was 25.1%.

For `CC(C)Cn1cnc2c(SCc3ccc(Cl)cc3Cl)nc(N)nc21`, the growth inhibition is 0% in test [1] (setting [7]); 46% in test [1] (setting [8]); 36.7% in test [1] (at 50.0 µM); -1% in test [2] (setting [7]); 38% in test [2] (setting [8]); 29.9% in test [2] (at 50.0 µM). For the same molecule, the growth inhibition in test [3] (setting [7]) was 20%; in test [3] (setting [8]), 45%; in test [3] (at 50.0 µM), 90.8% (active); in test [4] (setting [7]), -15%; in test [4] (setting [8]), 44%; in test [4] (at 50.0 µM) it was 41.2%. Moreover, the growth inhibition was 4% in test [5] (setting [7]); 32% in test [5] (setting [8]); 38.7% in test [5] (at 50.0 µM); -3% in test [6] (setting [7]); 66% in test [6] (setting [8]); 66.8% in test [6] (at 50.0 µM).
